Compounds with a hit are over-represented: about 11% of the library has one in this group of screens.
Luciferase inh – Firefly luciferase inhibition profiling of diverse chemical library using quantitative high-throughput screening | Potency, µM (series often up to 115 µM), usual class: inhibitors | AID 1347043, 2019 | purified P. pyralis luciferase, luminescence, biochemical | hit rate 2.5% among 76,000 | Luciferin 4-monooxygenase (Photinus pyralis), P08659; note: nearly all actives have a fitted effect of over 65% in size
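FLuc 10nM, D-luciferin 10uM, ATP 10uM, Mg acetate 10mM, Tris acetate pH 7.5, Tween/BSA; cpd qHTS; enzyme added last; CCD luminescence.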
NPR1 antag – Natriuretic polypeptide receptor (hNpr1) antagonism - Primary qHTS; Atrial natriuretic peptide receptor 1 (Homo sapiens), P16066; HEK293 hNpr1 GloSensor cGMP, ANP-stimulated luminescence; Potency, µM (highest dose often 46.3 µM), for the others: at the top dose activity change, negative = inhibition, usual class: inhibitors; hit rate 1.6% among 76,000; calls by dose curve; note: nearly all actives have a fitted effect of over 60% in size
Target sequence (P16066 whole entry, looked up): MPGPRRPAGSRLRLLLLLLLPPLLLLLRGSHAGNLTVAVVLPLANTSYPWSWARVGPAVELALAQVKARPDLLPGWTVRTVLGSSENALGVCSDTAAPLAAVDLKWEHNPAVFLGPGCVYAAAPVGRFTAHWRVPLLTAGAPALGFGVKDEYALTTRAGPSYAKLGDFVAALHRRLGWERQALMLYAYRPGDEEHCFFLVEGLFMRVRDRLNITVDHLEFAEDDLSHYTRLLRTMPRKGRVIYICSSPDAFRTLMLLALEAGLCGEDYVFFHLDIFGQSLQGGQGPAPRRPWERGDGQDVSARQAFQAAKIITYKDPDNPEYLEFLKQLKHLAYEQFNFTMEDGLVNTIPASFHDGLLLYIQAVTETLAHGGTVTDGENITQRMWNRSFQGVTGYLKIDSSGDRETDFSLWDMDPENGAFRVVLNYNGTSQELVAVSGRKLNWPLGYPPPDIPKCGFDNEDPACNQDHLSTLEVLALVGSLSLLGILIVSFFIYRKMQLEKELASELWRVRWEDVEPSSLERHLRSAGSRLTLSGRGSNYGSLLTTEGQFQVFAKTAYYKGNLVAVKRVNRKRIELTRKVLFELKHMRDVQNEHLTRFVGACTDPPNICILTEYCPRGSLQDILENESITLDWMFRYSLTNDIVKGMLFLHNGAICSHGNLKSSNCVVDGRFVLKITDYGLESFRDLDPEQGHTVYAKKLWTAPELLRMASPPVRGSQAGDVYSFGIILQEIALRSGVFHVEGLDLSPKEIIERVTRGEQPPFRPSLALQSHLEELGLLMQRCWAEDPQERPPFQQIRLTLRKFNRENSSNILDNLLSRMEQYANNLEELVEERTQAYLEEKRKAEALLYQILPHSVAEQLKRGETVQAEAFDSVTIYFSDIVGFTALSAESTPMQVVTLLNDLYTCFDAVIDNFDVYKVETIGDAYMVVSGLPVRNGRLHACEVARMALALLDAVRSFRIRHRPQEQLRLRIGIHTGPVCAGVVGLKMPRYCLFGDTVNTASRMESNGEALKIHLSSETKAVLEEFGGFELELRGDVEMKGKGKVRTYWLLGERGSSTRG
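HEK293 cells stably expressing human Npr1 and cGMP GloSensor pGS-40F, loaded 2 h with 2% GloSensor reagent, given compound 30 min at room temperature. Luminescence read before and 20 min after 0.1 nM hNppA.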
HEK cytotox – Cytotoxic Profiling in HEK 293 Cell Line of Diverse Libraries Using Quantitative High-Throughput Screening | HEK 293 viability, ATP luminescence (CellTiter-Glo), 48-72 h | Potency, µM (doses to about 115 µM), for inactives: at the top dose activity change, negative = cytotoxicity, usual class: inhibitors | hit rate 6.6% among 94,000; note: nearly all actives have a fitted effect of over 60% in size
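Cytotoxicity was scored by loss of ATP-coupled luminescence (CellTiter-Glo) in HEK 293 cells. Compound treatment ran 48 or 72 hr at 37 degree Celsius, 5% CO2, 95% humidity.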
3T3 cytotox – Cytotoxic Profiling in NIH 3T3 Cell Line of Diverse Libraries Using Quantitative High-Throughput Screening; hit rate 4.3% among 94,000; Potency, µM (titrated, usually from 96.7 µM), without a hit: at the top dose activity change, negative = cytotoxicity, usual class: inhibitors; NIH 3T3 viability, CellTiter-Glo ATP luminescence, 48-72 h; note: nearly all actives have a fitted effect of over 55% in size
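NIH 3T3 cells at 400 cells/well received 23 nL of compound by pintool and were incubated 48 or 72 h at 37 °C. Viability was read as ATP-coupled CellTiter-Glo luminescence.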
* = called active by the depositor; ! = not confirmed by another sample; [ ] = another dose, or the depositor's remark. Unless noted, calls come from the whole dose curve; as a rule, active = well fitted curve in the direction sought with a large enough effect; inconclusive = small, poorly fitted or top-dose-only effect, or another doubt; inactive = no such curve, though single readings can be large; an effect the other way counts as inactive or inconclusive. % is set by controls: 0 for no effect and ±100 for the full control effect; potency is the fitted concentration of half-maximal effect.

For COc1ccc(-c2cc(N3CCCN(C(=O)C(C)c4ccccc4)CC3)n[nH]2)cc1 (stereo not given) the results were Luciferase inh inactive, NPR1 antag -2.1%, HEK cytotox 79.4µM* and 3T3 cytotox inconclusive.
For O=C(NCc1ccc(F)cc1F)c1ccc(N2CC3CC(C2)[C@H]2CCCC(=O)N2C3)nc1 (stereo not given in full) the results were Luciferase inh inactive, NPR1 antag 3.5%, HEK cytotox -2.2% and 3T3 cytotox 28.2µM*.
`Cc1cccc(-c2cccc(CN3CCC(NC(=O)C(C)(C)C)CC3)c2)c1` gave HEK cytotox 44.7µM* and 3T3 cytotox inconclusive.
CC(C)NC(=O)c1ccc2c(c1)C1(CCN(CC3CC3)C1)CN2Cc1ccccc1 (stereo not given) was read as Luciferase inh inactive, NPR1 antag 0.6%[70.6 µM], HEK cytotox inconclusive and 3T3 cytotox 89.1µM*.
For O=C1COc2ccc(OCc3cccnc3)nc2CN1Cc1ccccc1F the results were Luciferase inh inactive, NPR1 antag inconclusive, HEK cytotox 89.1µM* and 3T3 cytotox inconclusive.
For COc1ccc(-c2ccc3ncc(Nc4ccc(C(N)=O)cc4)n3n2)cn1 the results were Luciferase inh inactive, NPR1 antag -1.8%[70.6 µM], HEK cytotox inconclusive and 3T3 cytotox inconclusive.
For CC(C)COC(=O)N1C[C@@H](CO)[C@@H]2Oc3c(F)cccc3[C@@H]21 the results were HEK cytotox inconclusive and 3T3 cytotox 31.6µM*.
`COC1CCC(C(=O)N2CC(COc3ccccc3)C3(C2)CN(c2ccccc2)C3)CC1` (stereo not given) gave Luciferase inh inactive, NPR1 antag -9.0%[70.6 µM], HEK cytotox 89.1µM* and 3T3 cytotox 89.1µM*.
COc1ccc2cc1Nc1ccc(cc1)C[C@H](NCc1ccc(O)cc1)C(=O)N(C)[C@H](C(=O)NCCOc1ccccc1)C2 was read as Luciferase inh inactive, NPR1 antag -3.7%, HEK cytotox inconclusive and 3T3 cytotox inconclusive.
COc1ccc(CC(=O)N2CCN(c3nccc(Nc4ccccc4Cl)n3)CC2)cc1 was read as HEK cytotox inconclusive and 3T3 cytotox 39.8µM*.
For CN1CCN(C(=O)c2ccc3nnc(-c4cccc(C(F)(F)F)c4)n3c2)CC1 the results were HEK cytotox 4.9% and 3T3 cytotox -15.8%.
CC1CCCN(C(=O)Cc2cccn2-c2ccc(F)cc2)C1 (stereo not given) was read as Luciferase inh inactive, NPR1 antag -3.3%, HEK cytotox inconclusive and 3T3 cytotox -7.7%.
Screening O=C(C1CCCN1C(=O)c1ccccc1)N1CCC(N2CCOCC2=O)CC1 (stereo not given) returned HEK cytotox -14.5% and 3T3 cytotox -13.8%.
For Cc1cccc(=O)n1CCC(=O)N1CCCn2nc(CO)cc2C1 the results were Luciferase inh inactive, NPR1 antag 0.0%, HEK cytotox inactive and 3T3 cytotox -5.7%.
Screening Cc1ccc(-c2nc(C(=O)N3CCN(c4cc(C)ccc4C)CC3)no2)cc1 returned Luciferase inh inactive, NPR1 antag -14.5%, HEK cytotox inconclusive and 3T3 cytotox inconclusive.
For O=C(C1CCCN1c1nccc(Nc2ccccc2F)n1)N1CCOCC1 (stereo not given) the results were HEK cytotox 4.9% and 3T3 cytotox -13.8%.
Cc1ccc(OCC(=O)N2CC(Oc3ccc(-c4noc(-c5ccccc5)n4)cc3)C2)cc1 was read as HEK cytotox -2.0% and 3T3 cytotox -29.1%.
COCCNc1nc(-c2c(C)noc2C)cc2cc(C(C)C)oc12 was read as Luciferase inh inactive, NPR1 antag 1.7%[70.6 µM], HEK cytotox 70.8µM* and 3T3 cytotox inconclusive.
Screening COc1ccccc1-c1ccc(CN2CCC(NC(=O)C3CCCCC3)C2)cc1 (stereo not given) returned HEK cytotox inconclusive and 3T3 cytotox 31.6µM*!.
Cc1ccc2c(C)c(C(=O)N3C[C@@H](NS(C)(=O)=O)[C@H](C(C)C)C3)oc2c1 was read as Luciferase inh inactive, NPR1 antag 0.0%, HEK cytotox 44.7µM* and 3T3 cytotox inconclusive.
`CNC(=O)c1ccc2c(c1)C1(CCN(CC3CC3)C1)CN2Cc1ccccc1` (stereo not given) gave Luciferase inh inactive, NPR1 antag 3.4%[70.6 µM], HEK cytotox 100µM* and 3T3 cytotox inconclusive.
`CCc1ccc(NC(=O)c2cc(-c3ccc[nH]3)n[nH]2)cc1` gave Luciferase inh 3.16µM*, NPR1 antag 7.4%, HEK cytotox inconclusive and 3T3 cytotox -16.9%.
`COc1ccccc1CN1Cc2cc(NC(=O)c3ccc(Cl)cc3)ccc2OC(C)C1=O` (stereo not given) gave Luciferase inh inactive, NPR1 antag -4.5%, HEK cytotox 25.1µM* and 3T3 cytotox inconclusive.
O=C1NCc2ccccc2CC12CCCN2Cc1cccc(O)c1 (stereo not given) was read as HEK cytotox -19.4% and 3T3 cytotox -3.3%.
Cc1ccc(-c2noc([C@@H]3C[C@@H](O)CN3Cc3cccc(OC(F)(F)F)c3)n2)cc1F was read as Luciferase inh inactive, NPR1 antag -12.4%, HEK cytotox inconclusive and 3T3 cytotox inconclusive.
CC(=O)Nc1cccc(-c2nc(N3CCOCC3)cc3c2CN(Cc2cnn(C)c2)C3=O)c1 was read as Luciferase inh inactive, NPR1 antag 9.2%, HEK cytotox -21.1% and 3T3 cytotox inconclusive.
For CCOc1cc(C(=O)NC2CCN(c3cc(-c4ccc(OC)cc4)[nH]n3)C2)cc(OCC)c1OCC (stereo not given) the results were Luciferase inh inactive, NPR1 antag 3.0%, HEK cytotox 39.8µM* and 3T3 cytotox 22.4µM*.
CC1Oc2ccc(NC(=O)c3ccc(Cl)c(Cl)c3)cc2CN(Cc2ccccc2F)C1=O (stereo not given) was read as Luciferase inh inactive, NPR1 antag -17.6%, HEK cytotox inconclusive and 3T3 cytotox inconclusive.
Screening COc1ccc(S(=O)(=O)N2CCC(OCc3noc(C4CCCO4)n3)CC2)cc1 (stereo not given) returned HEK cytotox -12.0% and 3T3 cytotox -24.3%.
Screening COc1ccccc1-c1cc(C(=O)N(C)C)nn2cnnc12 returned HEK cytotox inactive and 3T3 cytotox inactive.
For COc1ccc(CN2Cc3cc(NC(=O)c4ccc(F)cc4)ccc3OC(C)C2=O)c(OC)c1 (stereo not given) the results were Luciferase inh inactive, NPR1 antag -7.8%, HEK cytotox inconclusive and 3T3 cytotox -18.1%.
`Cc1ccccc1-c1nccn2c(C3CN(Cc4ccccc4O)C3)ncc12` gave Luciferase inh inactive, NPR1 antag 2.1%[70.6 µM], HEK cytotox 89.1µM* and 3T3 cytotox 100µM*.
CC(C)C[C@@H]1N[C@H](C(=O)NCc2ccc(C(F)(F)F)cc2)Cc2c[nH]c3cccc1c23 was read as Luciferase inh inactive, NPR1 antag -7.0%[70.6 µM], HEK cytotox 31.6µM* and 3T3 cytotox 28.2µM*.
Screening CCCCN1CCN(C(=O)c2csc(N3CCN(c4cccc(Cl)c4)CC3)n2)CC1 returned Luciferase inh inactive, NPR1 antag -29.9%, HEK cytotox 22.4µM* and 3T3 cytotox inconclusive.
`COc1ccc(NC(=O)c2ccc3c(c2)OCCN(C2CCC2)C3)cn1` gave Luciferase inh inactive, NPR1 antag -2.5%[70.6 µM], HEK cytotox inconclusive and 3T3 cytotox -20.9%[138 µM].
O=C(NCCC1CCCCC1)c1ccc2nccn2c1 was read as Luciferase inh inconclusive, NPR1 antag -16.3%[70.6 µM], HEK cytotox 50.1µM* and 3T3 cytotox inconclusive.

From PubChem
